Screening results (PubChem)
LGR2 antag = Drosophila LGR2 receptor signaling inhibition; 0.35% of 380,000 active; HEK293 LGR2, CRE-luciferase, bursicon-stimulated, 4 h; AID 720647; inhibition, % at 9.99 µM;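 active means drop in luminescence signal, shown as inhibition above about 50% in the replicate tests, limit read from the data, passing the limit was not always enough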;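 further: agonist challenge used bursicon conditioned medium at about half maximal strength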
HSF1 inhib = HSF1 inhibition | NIH3T3-HGL HSE-luciferase, MG132-induced, luminescence 8 h; active compounds read low | activity change, negative = inhibition, % at 7.5 µM (by protocol) | 0.77% of 300,000 active | AID 2098;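 active means more than half of replicate wells show activity change below -50%, luminescence cut by over half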;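 further: luciferase reports HSF-1 transcriptional activity via heat shock element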
LMP1 NFkB inh = Epstein-Barr LMP1 NF-kappaB reporter inhibition; LMP1-induced NF-kappaB luciferase reporter cells, luminescence; inhibition, % at 12.5 µM; 0.69% of 350,000 active; AID 504558; in the data active means inhibition above about 41%
TWEAK-Fn14 inh = blocks TWEAK-Fn14 interaction in a reporter cell assay. TWEAK-stimulated Fn14 reporter cells, luciferase luminescence, 8 h. inhibition, % at 10 µM. 2% of 360,000 active. AID 1159606; in the data active means inhibition above about 50%
TROY NFkB inh = inhibitors of TROY-dependent NF-kB signaling | Q293 LMP1-TROYcd NF-kB luciferase reporter, 4 h | inhibition, % at 10 µM | 0.98% of 360,000 active;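 active means compounds whose plate-normalised and pattern-corrected inhibition of the luciferase reporter signal at the single screening dose is 50% or more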
HSF-1 act = increases HSF-1 driven luciferase reporter signal; activation, % at 9 µM; NIH3T3-HGL HSF-1 luciferase reporter, MG132, 8 h; 100% = twice DMSO control signal; AID 504408; 1.7% of 300,000 active;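 active means mean replicate activation of at least 50% with a set share of replicates each reaching 50%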
A number is an active result; n = inactive; u = inconclusive; x = not tested or not shown. An excerpt weighted towards active compounds, which were near 3.6% of everything screened.

SMILES | LGR2 antag | HSF1 inhib | LMP1 NFkB inh | TWEAK-Fn14 inh | TROY NFkB inh | HSF-1 act
Cc1noc(C)c1NC(=O)Nc1ccc2c(c1)C(=O)N([C@@H](C)CO)C[C@@H](C)[C@@H](CN(C)C(=O)CCCN(C)C)OCCCC[C@@H](C)O2 | n | x | x | x | x | x
O=C(C1CCCN(S(=O)(=O)c2ccc(Cl)cc2)C1)N(Cc1cccs1)C1CC1 (stereo unspecified) | x | -65 | n | n | n | n
Cc1ccn2c(c1)nc(=S)n2C(=O)c1ccccc1 | x | n | 49.4 | 98.4 | 74.2 | n
CN1CCC(N(C)CC(O)c2ccccc2)CC1 (stereo unspecified) | n | n | n | n | n | n
C[C@@H]1CCCCO[C@H](CN(C)C)[C@H](C)CN([C@H](C)CO)C(=O)c2cc(NS(=O)(=O)c3ccccc3)ccc2O1 | n | x | x | x | x | x
CCSc1nc2ccccc2n1C(=O)/C=C\c1ccc(OC)c(OC)c1 | x | n | 67.8 | 91.0 | n | n
CCN(Cc1ccc2c(c1)OCO2)C(=O)/C=C/c1cccc(Br)c1 | n | -74 | n | n | n | n
C[C@@H]1CN([C@@H](C)CO)C(=O)c2cccc(NS(=O)(=O)c3cccs3)c2O[C@@H]1CN(C)S(C)(=O)=O | n | x | x | x | x | x
Cc1nc(-c2cc(-c3ccc(Cl)cc3)no2)cs1 | n | n | n | n | n | 71
COc1ccc(C2=NOC(C(=O)N3CCCCCC3)C2)cc1OC (stereo unspecified) | n | -77.9 | n | n | n | n
O=C(NC(=S)Nc1ncccn1)c1ccc(Cl)cc1Cl | n | n | n | n | n | 64
COc1ccc(/C=C/C(=O)c2ccc(O)cc2)cc1CN1CCOCC1 | n | n | n | n | n | n
CC(C)(C)OC(=O)NCc1ccc(CNC(=O)c2[nH]cnc2C(=O)Nc2ccccc2F)cc1 | u | x | n | 54 | n | x
COc1ccc(CN(C)C[C@H]2Oc3ccc(NC(=O)C4CCCCC4)cc3CC(=O)N([C@@H](C)CO)C[C@@H]2C)cc1 | n | x | x | x | x | x
C[C@H](CO)N1C[C@H](C)[C@@H](CN(C)C(=O)C2CCC2)Oc2ncc(-c3ccncc3)cc2C1=O | n | x | x | x | x | x
COc1ccc(/C=C2\CN(Cc3ccccc3)C/C(=C\c3ccc(OC)c(O)c3)C2=O)cc1O | n | n | 86 | n | n | 91
O=c1cc(C2CCCCC2)[nH]c(=O)[nH]1 | n | x | 51.7 | n | n | x
O=Nc1c2cc(-c3ccccc3)[nH]nc-2c2ccccc12 | u | n | n | 80.1 | 70.7 | n
COc1cccc(CN2[C@H](CO)[C@@H]3c4ccccc4N(C(=O)c4cccnc4)C[C@@H]32)c1 | n | x | x | x | x | x
COc1ccc(-n2cccc2/C=C2/NC(=O)N(c3cccc(Cl)c3)C2=O)cc1 | x | -63 | n | 56 | 76 | n
Cc1nc2cc(NC(=O)c3ccc(Br)s3)ccc2s1 | n | n | n | n | n | 56
CCC(=O)Nc1ccc2c(c1)OC[C@H](C)N(Cc1nccs1)C[C@H](C)[C@H](OC)CN(C)C2=O | n | x | x | x | x | x
COc1cc(C(=O)N/N=C/c2ccc(OC(=O)c3ccccc3Cl)cc2)ccc1O | n | n | n | n | 52.5 | n
C[C@H](CO)N1C[C@H](C)[C@@H](CN(C)C(=O)C2CCC2)Oc2ncc(-c3cccc(C#N)c3)cc2C1=O | n | x | x | x | x | x
Brc1ccc(NC2=Nc3ccccc3CC2)cc1 | x | n | n | n | n | n
SMILES | LGR2 antag | HSF1 inhib | LMP1 NFkB inh | TWEAK-Fn14 inh | TROY NFkB inh | HSF-1 act
COC(=O)c1ccccc1NC(=S)N(Cc1ccc2c(c1)OCO2)Cc1cc2ccc(OC)cc2[nH]c1=O | n | n | n | n | n | 90
CO[C@H]1CN(C)C(=O)c2ccc(NC(=O)C3CC3)cc2OC[C@@H](C)N(CCC(F)(F)F)C[C@@H]1C | n | x | x | x | x | x
CCCNC(=O)C[C@@H]1C[C@@H]2c3cc(NC(=O)Nc4ccccc4)ccc3O[C@@H]2[C@H](CO)O1 | n | x | x | x | x | x
COc1ccc2c3c(n(C)c2c1)[C@@H](CO)N(Cc1ccccc1OC)CC31CCN(C)CC1 | n | x | x | x | x | x
Cc1ccc(-n2nc3cc(C)c(NC(=S)NC(=O)/C=C/c4ccco4)cc3n2)cc1 | n | n | n | n | 69.4 | n
CCOc1ccc(C2=Nc3ccc(Br)cc3C(c3ccc(N4CCOCC4)cc3)=NN2)cc1 | n | n | n | n | n | 58
Cc1ccc(CNC(=O)c2ccc([N+](=O)[O-])o2)cc1 | x | n | n | n | n | 61
CCOC(=O)c1c(NC(=O)CSc2nnc(-c3c[nH]c4ccccc34)n2CCOC)sc2c1CCCC2 | n | n | n | n | n | n
COc1ccc(CN(C)C[C@H]2Oc3c(NS(=O)(=O)c4ccc(OC)cc4)cccc3C(=O)N([C@H](C)CO)C[C@H]2C)cc1 | n | x | x | x | x | x
COc1ccc(NC(=O)N(C)C[C@H]2OCCCC[C@H](C)Oc3ccc(NC(=O)Nc4cccc5ccccc45)cc3C(=O)N([C@H](C)CO)C[C@@H]2C)cc1 | n | x | x | x | x | x
Cn1cnc(C(=O)NCc2ccc(CNC(=O)OC(C)(C)C)cc2)c1C(=O)NCc1ccc(CNC(=O)OC(C)(C)C)cc1 | n | x | n | 58 | n | x
CN1CCN(c2ccc(-c3cc(NC=O)c4ncc(-c5ccc(F)c(Cl)c5)n4c3)cc2)CC1 | n | x | x | n | 51 | x
O=C(Oc1cccc(C(=S)N2CCOCC2)c1)c1ccccc1 | n | n | n | 82 | n | n
COc1ccc2c3c(n(C)c2c1)[C@@H](CO)N(C)CC31CCN(C(=O)Nc2cccc(F)c2)CC1 | n | x | x | x | x | x
Cc1ccccc1CSc1nc(C(C)(C)C)cc(=O)[nH]1 | n | n | n | n | 65 | n
COCCCn1c(C(=O)NC2CCCCC2C)cc2c(=O)n3cccc(C)c3nc21 (stereo unspecified) | n | n | n | n | n | 71
Cc1nc(-c2ccc(C(=O)Nc3ccc(F)cc3)cc2)cs1 | n | n | n | n | n | 67
CN(C)C(=O)c1cccc(-c2ccc3c(c2)[C@H]2[C@H](CCN2C(=O)C2CC2)[C@@H](CO)N3)c1 | n | x | x | x | x | x
N/C(=N\OC(=O)/C=C/c1ccccc1Cl)c1cccnc1 | n | n | x | n | n | 57.0
Cc1ccc(O)c(C2=Nc3ccccc3N=C(c3ccco3)C2)c1 | n | n | n | n | n | n
COc1ccc(Nc2ncnc3sc(-c4ccccc4)cc23)cc1OC | n | n | n | 51 | n | n
CCCNC(=O)N1C[C@@H](C)[C@H](OC)CN(C)C(=O)c2cc(NS(=O)(=O)CC(F)(F)F)ccc2OC[C@@H]1C | n | x | x | x | x | x
COc1ccc(NC(=O)c2oc3ccc(S(=O)(=O)N4CCC5(CC4)OCCO5)cc3c2C)cc1 | n | n | n | 52.9 | n | n
O=C(NCCN1CCCC1=O)C1CCC(=O)N(CCc2cccc(F)c2)C1 (stereo unspecified) | n | n | n | n | n | n
C#Cc1cccc(Nc2nc(NCc3ccccc3)nc3ccsc23)c1 | n | x | x | 69 | n | x
O=C(Nc1ccc(F)cc1)c1nn(-c2ccccc2)c(=O)cc1Cl | 75 | n | n | 55 | n | n
Cc1ccc(Cl)cc1N1CCN(C(=O)CSc2nnc3n2C(C)(C)Cc2ccccc2-3)CC1 | x | n | n | 95.9 | 72.4 | n
COc1ccc2c3c([nH]c2c1)[C@H](CO)N(S(C)(=O)=O)CC31CN(CC2CC2)C1 | n | x | x | x | x | x
